# Records with an inconclusive call do not appear. A call without a number means that no potency is given here. Activity calls are given as the source filed them. The call rests on the fitted dose curve.
# Molecular target: Beta-2 adrenergic receptor (Homo sapiens) (UniProt P07550)
# Assay: Adrenergic beta2 receptor (ADRB2) small molecule agonists, cell-based qHTS assay (AID 1963593);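 further: CHO cells stably overexpressing human ADRB2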
# Procedure, shortened: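 CHO cells stably over-expressing ADRB2 were plated overnight at 37C, then dosed with compounds plus a stimulation mix containing 100uM IBMX and 25uM Ro-20-1724 for 0.5hr at room temperature. cAMP was measured by HTRF competition, 1hr.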
# Beta-2 adrenergic receptor (Homo sapiens), sequence (P07550 whole entry, looked up): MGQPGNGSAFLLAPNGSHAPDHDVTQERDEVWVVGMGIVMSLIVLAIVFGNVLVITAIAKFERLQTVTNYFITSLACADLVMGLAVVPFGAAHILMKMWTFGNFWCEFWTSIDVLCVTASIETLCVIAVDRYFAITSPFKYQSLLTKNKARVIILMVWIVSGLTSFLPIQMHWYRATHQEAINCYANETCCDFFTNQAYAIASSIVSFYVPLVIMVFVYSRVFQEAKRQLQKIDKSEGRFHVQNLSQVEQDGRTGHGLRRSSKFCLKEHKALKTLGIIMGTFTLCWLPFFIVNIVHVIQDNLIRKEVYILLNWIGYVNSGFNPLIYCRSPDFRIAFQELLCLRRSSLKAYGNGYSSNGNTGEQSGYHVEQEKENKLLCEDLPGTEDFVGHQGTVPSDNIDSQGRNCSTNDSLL
row,SMILES,Potency
1,NS(=O)(=O)Cc1noc2ccccc12,inactive
2,CCCCC(=O)OCC(=O)[C@H]1[C@H](C)C[C@H]2[C@@H]3C[C@H](F)C4=CC(=O)C=C[C@]4(C)[C@@]3(F)[C@@H](O)C[C@@]21C,inactive
3,CCCCCCOC(=O)C(C)C,inactive
4,C1=C\CC/C=C\CC/1,inactive
5,c1ccc(SSc2ccccc2)cc1,inactive
6,CCC(C)c1nccnc1OC (configuration not stated),inactive
7,O=P(O)(O)OCC(O)CO (configuration not stated),inactive
8,CC(=O)CC(c1ccc([N+](=O)[O-])cc1)c1c(O)c2ccccc2oc1=O (configuration not stated),inactive
9,C(=C/c1ccccc1)/c1ccccc1,inactive
10,O=C(Nc1ccc2c(O)c(N=Nc3ccc(N=Nc4ccc(S(=O)(=O)O)cc4)cc3)c(S(=O)(=O)O)cc2c1)c1ccccc1,inactive
11,O=C(CO)[C@@H](O)[C@H](O)[C@@H](O)CO,inactive
12,CC(C)(O)CCc1ccccc1,inactive
13,N#C[C@@H]1CC(F)(F)CN1C(=O)CNC1CC2CCC(C1)N2c1ncccn1 (some centres not stated),inactive
14,O=C(OC1C[C@H]2CC[C@@H](C1)[N+]21CCCC1)C(O)(c1ccccc1)c1ccccc1 (some centres not stated),inactive
15,CN1CCN(CCCN2c3ccccc3Sc3ccc(Cl)cc32)CC1,inactive
16,CC(C)(Oc1ccc(Cl)cc1)C(=O)OCCCOC(=O)C(C)(C)Oc1ccc(Cl)cc1,inactive
17,C=CCn1c(=O)n(CC=C)c(=O)n(CC=C)c1=O,inactive
18,CCOC(=O)OCC/C(SC(=O)OCC)=C(\C)N(C=O)Cc1cnc(C)nc1N,inactive
19,Clc1ccc(C(Cn2ccnc2)OCc2c(Cl)cccc2Cl)c(Cl)c1 (configuration not stated),inactive
20,Nc1ncnc(Nc2ccccc2)n1,inactive
21,COC(=O)CCCCC(CCSS/C(CCO)=C(\C)N(C=O)Cc1cnc(C)nc1N)SC(C)=O (configuration not stated),inactive
22,C=C1C(CCl)(CCl)C2(Cl)C(Cl)C(Cl)C1(Cl)C2(Cl)Cl (configuration not stated),inactive
23,O=C(Nc1ccccc1)c1cc([N+](=O)[O-])ccc1Cl,inactive
24,CCCCCCCCCCCCCOP(=O)(O)O,inactive

row,SMILES,Potency
1,COc1ccc2[nH]c(S(=O)Cc3ncc(C)c(OC)c3C)nc2n1 (configuration not stated),inactive
2,CCCCCCC/C=C/C=O,inactive
3,COc1cc(C(=O)NS(=O)(=O)c2ccccc2C)ccc1Cc1cn(C)c2ccc(NC(=O)OC3CCCC3)cc12,inactive
4,CCCOC(=O)c1ccc(N)cc1,inactive
5,CC(C)C[C@H](NC(=O)OCC1c2ccccc2-c2ccccc21)C(=O)O,inactive
6,CC(C)=CCC1=C(O)c2ccccc2C(=O)C1=O,inactive
7,CC(C(=O)O)c1cccc(Oc2ccccc2)c1 (configuration not stated),inactive
8,Cc1cccc(C)c1OCC(C)N (configuration not stated),inactive
9,CC(=O)OC1CCC(C(C)(C)C)CC1 (configuration not stated),inactive
10,C1COC(NC(C2CC2)C2CC2)=N1,inactive
11,Cc1nc2n(c(=O)c1CCN1CCC(c3noc4cc(F)ccc34)CC1)CCC[C@H]2O,inactive
12,CCCCOC(=O)C(C)Oc1ccc(Oc2ccc(C(F)(F)F)cn2)cc1 (configuration not stated),inactive
13,CC(C)(O)c1coc(S(=O)(=O)NC(=O)Nc2c3c(cc4c2CCC4)CCC3)c1,inactive
14,O=C1CCCN1CCO,inactive
15,CCCCCCCCCCOC(C)=O,inactive
16,CCN(CC)CCOC(=O)C(Cc1cccc2ccccc12)CC1CCCO1 (configuration not stated),inactive
17,CN1CN(C)CN(C)C1,inactive
18,Cc1ccc2c(c1[N+](=O)[O-])C(=O)c1ccccc1C2=O,inactive
19,CC(=O)N(CC(=O)N(C)C)c1ccccc1,inactive
20,CC(C)C(=O)OC/C=C/c1ccccc1,inactive
21,O=C(NCCc1c[nH]c2ccccc12)c1cccnc1,inactive
22,O=C(OCc1ccccc1)C(=O)OCc1ccccc1,inactive
23,CCOC(=O)CC(=O)c1cc(F)c(Cl)nc1Cl,inactive

# Source: PubChem BioAssay (Tox21)
